A selection: hits, their analogues and other compounds. The true share with any hit is near 7.4%.
Luc counter: Counterscreen for Luciferase (Kinase-Glo TM) Inhibition; Luciferin 4-monooxygenase (Photuris pensylvanica), Q27757; Kinase-Glo luciferase, ATP luminescence, 8 min; Potency, µM (doses to about 38.3 µM), usual class: inhibitors; 0.28% of 200,000 active; AID 1379, 2008; further: nearly all actives have a fitted effect of over 60% in size
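Recombinant Kinase-Glo luciferase, 10 uM ATP (linear range), luciferin; imidazole pH 7.2 / KCl / MgCl2 / Tween / BSA buffer; 8 min RT; luminescence.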
Rab9 promoter act: qHTS Assay for Rab9 Promoter Activators. Huh7 Rab9 promoter-luciferase reporter, luminescence, 24 h. Potency, µM (highest dose often 9.22 µM), actives largely listed as activators. 2.8% of 320,000 active. AID 485297, 2010; further: nearly all actives have a fitted effect of over 60% in size
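Cell-based reporter: Huh7 stable for Rab9 promoter-driven luciferase, plated in reduced-serum medium with 10% FBS at 1500 cells/well, compound-treated 24 h at 37 °C, luminescence read after 10 min reagent.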
ELG1 genotox: qHTS screen for small molecules that induce genotoxicity in human embryonic kidney (HEK293T) cells expressing luciferase-tagged ELG1. HEK293T ELG1-luciferase reporter, luminescence, 16 h. 1.3% of 330,000 active. Potency, µM (top dose mostly 46 µM), most hits filed as activators; further: nearly all actives have a fitted effect of over 60% in size
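DMSO vehicle served as control against compound-treated ELG1-luciferase HEK293T cells; exposure lasted 16 hr at 37 °C and 5% CO2, followed by ONE-Glo luminescence detection after 30 min.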
FLuc counter: qHTS profiling assay for firefly luciferase inhibitor/activator using purifed enzyme and Km concentrations of substrates (counterscreen for miR-21 project). 6.9% of 360,000 active. AID 588342, 2011. purified FLuc, Km substrates, luminescence inhibition. Potency, µM (titrated, usually from 57.5 µM), hits mostly inhibitors; further: nearly all actives have a fitted effect of over 55% in size
Target sequence (P08659 whole entry, looked up): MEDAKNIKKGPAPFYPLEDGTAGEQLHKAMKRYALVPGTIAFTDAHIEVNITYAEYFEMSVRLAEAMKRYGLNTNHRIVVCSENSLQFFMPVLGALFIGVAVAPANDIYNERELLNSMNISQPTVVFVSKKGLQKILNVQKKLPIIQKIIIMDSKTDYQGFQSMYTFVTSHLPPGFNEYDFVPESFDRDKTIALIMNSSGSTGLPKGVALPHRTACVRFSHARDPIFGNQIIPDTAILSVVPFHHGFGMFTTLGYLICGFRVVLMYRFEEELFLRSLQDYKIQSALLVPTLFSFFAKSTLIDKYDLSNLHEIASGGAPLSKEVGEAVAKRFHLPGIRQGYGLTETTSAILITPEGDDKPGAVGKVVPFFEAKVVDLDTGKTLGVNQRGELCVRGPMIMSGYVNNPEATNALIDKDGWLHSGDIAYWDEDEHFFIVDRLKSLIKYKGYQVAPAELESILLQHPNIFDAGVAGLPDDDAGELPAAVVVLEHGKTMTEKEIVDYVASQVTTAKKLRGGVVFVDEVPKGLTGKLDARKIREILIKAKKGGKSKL
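Purified P. pyralis luciferase, 10 nM final, with Km-level 10 uM D-luciferin and 10 uM ATP in 50 mM Tris acetate pH 7.5, 10 mM Mg acetate, 0.01% Tween-20, 0.05% BSA; 6-point qHTS titration about 60 µM downward; luminescence read.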
SMN2 splice up: qHTS Assay for Enhancers of SMN2 Splice Variant Expression. HEK293 SMN2-luciferase splicing reporter, luminescence, 30-36 h. Potency, µM (top dose mostly 46.1 µM), hits mostly activators. 2.8% of 210,000 active. AID 1458, 2008; further: nearly all actives have a fitted effect of over 55% in size
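qHTS luciferase splicing reporter: luminescence rises when SMN2 exon 7 is included in transfected HEK293 cells. Compound exposure lasted 30-36 h at 37C, with 4.5 mM final sodium butyrate as control, followed by a ONE-Glo read.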
NPC1 prom act: qHTS Assay for NPC1 Promoter Activators | Huh7 NPC1 promoter luciferase reporter, 24 h | Potency, µM (doses to about 9.22 µM), hits mostly activators | 2.4% of 320,000 active | AID 485313, 2010; further: nearly all actives have a fitted effect of over 60% in size
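NPC1 promoter–luciferase Huh7 cells; 24 h compound; luminescence.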
Numbers stand for hits; n = inactive; u = inconclusive; x = not tested or not shown; [ ] = another dose, or the depositor's remark. The call rests on the fitted dose curve; in most records, active means well fitted curve in the direction sought with a large enough effect; inconclusive means small, poorly fitted or top-dose-only effect, or another doubt; inactive means no such curve, though single readings can be large; an effect the other way counts as inactive or inconclusive.

SMILES | Luc counter | Rab9 promoter act | ELG1 genotox | FLuc counter | SMN2 splice up | NPC1 prom act
O=C(c1cccc(F)c1)N1CCC2(CCCN(Cc3nccs3)C2)CC1 | n | x | x | x | n | x
Cc1oc(C(=O)O)cc1COc1ccc2c3c(c(=O)oc2c1C)CCC3 | n | u | u | 26.9µM | u | n
Cc1cccn2c(=O)c3cc(C(=O)NCc4ccccc4)c(=N)n(CCOCCO)c3nc12 | x | x | x | n | n | x
O=C(O)c1ccc(NC(=O)C2CC=CCC2C(=O)O)cc1 (stereo not given) | n | n | n | n | n | n
Cc1ccc(/C=C/c2nc3ccccc3[nH]2)cc1 | x | x | x | 0.0757µM | x | x
O=C(NN=C1CCN(Cc2ccccc2)CC1)c1ccccc1O | x | n | n | 24µM | x | n
COc1cc2nc3c(c([Si](C)(C)C(C)(C)C)c2cc1OC)Cn1c-3cccc1=O | n | x | x | x | n | x
C#CCN(C)CCCOc1ccc(Cl)cc1Cl | n | u | n | 13µM | n | u
COc1cc(SSc2cc(OC)cc([N+](=O)[O-])c2N)c(N)c([N+](=O)[O-])c1 | x | n | n | 8.5µM | x | n
CCOc1ccc(C(=O)Nc2ccc3oc(-c4ccc5ccccc5c4)nc3c2)cc1 | x | x | x | n | n | x
COc1ccc(C(=O)NCCSc2ccccc2)cc1OC | n | u | u | u | 14.1µM | u
O=C(CCCn1c(=O)c2ccccc2n(Cc2cccc(Cl)c2)c1=O)NCCc1ccc(Cl)cc1 | x | x | x | n | n | x
O=C(/C=C/c1ccc([N+](=O)[O-])cc1)Nc1ncc([N+](=O)[O-])s1 | n | 0.79µM | u | 0.12µM | 0.5µM | 0.05µM
CC(C)(C)c1csc(NC(=O)c2ccccc2O)n1 | x | u | n | 0.536µM | x | u
CN(C)C=Nc1ccc2nn(-c3ccccc3)nc2c1 | n | 1µM | u | 5.4µM | 5µM | 2.8µM
O=C(Nc1ccc(-c2n[nH]c(=S)o2)cc1)c1ccccc1Cl | x | n | n | 11µM | x | n
COc1ccc(-c2cn3cccnc3n2)cc1NC(=O)Nc1ccc(Cl)cc1 | x | x | x | 6.01µM | x | x
COc1ccc(Cl)cc1Nc1nc(-c2sc(NC(=O)c3ccco3)nc2C)cs1 | n | n | n | u | n | n
O=C(/C=C/c1ccccc1)NCCC1=CCCCC1 | n | 2.8µM | u | 9.5µM | 11µM | u
CN(C)c1ccc(/C=C(\C#N)C(=O)OCC(=O)N(C)C2CCS(=O)(=O)C2)cc1 (stereo not given) | x | n | u | 23.9µM | x | n
O=C1CC(c2ccccc2)Oc2cc(O)cc(O)c21 (stereo not given) | x | n | u | 17µM | x | n
Cc1ccc(CSCC(=O)N2CCN(c3ccccc3F)CC2)cc1 | x | x | x | n | x | x
COc1cc(OC)cc(C(=O)Nc2ccc3nc(N4CCC(C)CC4)cc(C)c3c2)c1 | x | x | x | n | n | x
C/C=C(/C)C(=O)Nc1cccc(C2=NOC3(C2)C[C@H](C(N)=O)N(C(=O)Cc2ccc([N+](=O)[O-])cc2)C3)c1 (stereo not given in full) | x | n | n | n | x | n
C=C1C[C@@]23C[C@@]1(O)CC[C@@H]2[C@]12C=C[C@@H](O)[C@](C)(C(=O)O1)[C@@H]2[C@@H]3C(=O)O | n | x | x | x | x | x
SMILES | Luc counter | Rab9 promoter act | ELG1 genotox | FLuc counter | SMN2 splice up | NPC1 prom act
COc1ccccc1/C=N/NC(=O)c1ccccc1Cl | n | n | n | u | n | n
Cc1cc(C(F)(F)F)c(C#N)c(SCC(=O)Nc2nc3cc(Br)ccc3s2)n1 | n | 3.2µM | n | n | n | n
COC(=O)c1noc(-c2ccc(OC)cc2)n1 | n | n | n | u | n | n
Nc1ccc2nn(-c3ccccc3)nc2c1 | n | 1.58µM | u | 3.79µM | x | 1.58µM
Cc1cc(C(=O)COC(=O)c2cc(O)c3ccccc3c2O)c(C)n1CC1CCCO1 (stereo not given) | n | n | n | 19µM | n | n
Cc1occc1C(=O)Nc1cc(C(C)(C)C)on1 | 11µM | 1.6µM | 5.2µM | 6µM | 14µM | 2.8µM
CC(C)c1c(C(=O)N/N=C/c2cccnc2)nnn1-c1nonc1N | x | n | n[9.26 µM] | n | x | n
COc1cccc(NC(=O)Cn2c(=O)n(-c3ccccc3)c(=O)c3ccc(C(=O)NCc4ccc5c(c4)OCO5)cc32)c1 | x | x | x | n | n | x
CC(C)c1nc(SCC(=O)Nc2ccc(C(=O)O)cc2)c2c3c(sc2n1)CCCC3 | x | n | n | 27µM | x | n
Cc1nn(C)cc1/C=C/C(=O)c1cccs1 | n | u | 18µM | 5.4µM | u | u
Cc1ccccc1C(=O)Nc1nnc(SCC(=O)NCc2ccco2)s1 | x | 1.78µM | 2.91µM | 1.69µM | x | 1.78µM

Screening data deposited in PubChem BioAssay by National Center for Advancing Translational Sciences (NCATS).
